Data as given in PubChem BioAssay AID463173 (ICCB-Longwood Screening Facility, Harvard Medical School, 2010).
In all, about 52,000 compounds went through this assay and about 4,300 (8.3%) were called active. Shown is part of a subset that was picked to be rich in actives. A number with no mark means an inactive call. Cut-off read from the data, not from the text of the source: active = survival mostly below about 52% (no sharp cut-off); inactive = mostly above about 56%.

test system: DeltatarO mutant; test: S. aureus survival, RN4220 and DeltatarO strains – OD600, teichoic acid synthesis inhibitors, primary screen (AID 463173); settings: S. aureus RN4220 wild type/DeltatarO growth, OD600, 18 h, active compounds read low, screened at 18.75 µg/mL (by protocol)

Row | SMILES | survival
1 | Cc1nnc(SCc2ccccc2)n1N | 61% (active)
2 | Cc1cccc(N(CC(=O)NCc2ccccc2)S(C)(=O)=O)c1C | 70%
3 | Cc1ccc(NC2=CC(c3ccccc3F)N(c3ccc(C)cc3)C2=O)cc1 (stereo unspecified) | 49%
4 | Cc1ccc(-n2ncc3c(=O)n(Cc4cccc(Cl)c4)cnc32)cc1C | 91%
5 | Cc1ccc2cc3cc(C(=O)N(C)c4ccccc4C)oc3nc2c1 | 53% (active)
6 | CN(C)C(=O)c1ccc(S(=O)(=O)NCc2ccc(Cl)cc2)s1 | 119%
7 | Cc1ccc(-c2nnc(Nc3cccc(O)c3)c3ccccc23)cc1S(=O)(=O)N1CCOCC1 | 78%
8 | CC(C(=O)NCCSCc1cccc(Cl)c1)N(c1ccccc1)S(C)(=O)=O (stereo unspecified) | 61%
9 | CCOC(=O)C1CCN(c2c(C(=O)c3ccc(C)cc3)cnc3ccc(F)cc23)CC1 | 2% (active)
10 | CN(C)S(=O)(=O)N1CCC(n2c(C(F)(F)F)nc3cccnc32)CC1 | 94%
11 | O=C(CSc1ccccn1)Nc1cccc(F)c1 | 85%
12 | Cc1nc2nc(SCc3c(F)cccc3Cl)nn2c(C)c1Cc1ccccc1 | 66%
13 | CCCS(=O)(=O)Nc1cc(-c2cn3cccc(C)c3n2)ccc1C | 59%
14 | COc1ccc(OCc2ccc(-c3nc(C#N)c(N4CCN(c5ccccc5)CC4)o3)o2)cc1 | 77%
15 | CCC(CC)C(=O)Nc1cc(-c2nc3cccnc3s2)ccc1C | 57% (active)
16 | CCOc1ccc(CCNC(c2cccc(Cl)c2)c2nnc(-c3ccccc3)o2)cc1OCC (stereo unspecified) | 95%
17 | CC(=O)c1cc(C(=O)Nc2cc(C)cc(C)c2)c2ccccn12 | 43%
18 | Cc1sc2ncn(CC(=O)N3CCN(c4cccc(Cl)c4)CC3)c(=O)c2c1S(=O)(=O)N1CCN(c2ncccn2)CC1 | 63%
19 | Cc1nn(-c2nc(-c3ccccc3)cc(C(F)(F)F)n2)c(C)c1Cl | 5% (active)
20 | COc1cc(CNC(=O)c2sc3ncccc3c2-n2cccc2)cc(OC)c1OC | 118%
21 | COc1ccc(CCCc2nnc(SCC(=O)Nc3ccc(F)cc3)o2)cc1C | 89%
22 | Cc1cccc(N2CCN(C(=O)CCc3nnc4n(CC(C)C)c(=O)c5ccccc5n34)CC2)c1C | 74%
23 | CCOc1ccc2c(c1)c(=O)c(C(=O)c1ccccc1)cn2Cc1ccccc1 | 87%
24 | Cc1ccc(N2CC(NC(=O)Cc3cccs3)CC2=O)cc1C (stereo unspecified) | 25% (active)

Row | SMILES | survival
25 | COc1ccc(NC(=O)CCn2nc(-c3ccc(Cl)cc3)c3ccccc3c2=O)cc1 | 76%
26 | CC(C)CNC(=O)Cc1ccccc1 | 65%
27 | CN(C)CCCNc1c2c(nc3cc(-c4cccc(F)c4)nn13)CCC2 | 103%
28 | COc1cccc(CNC(=O)CN2C(=O)N(c3cccc(Cl)c3)S(=O)(=O)c3ccccc32)c1OC | 72%
29 | CCCCNc1cc(N2CCN(C3CCCCC3)CC2)c2noc3c2c1C(=O)c1ccccc1-3 | -5% (active)
30 | Cc1c(C)n(Cc2ccc(F)cc2)c2ccc(C(=O)N3CCN(c4ccc(Cl)cc4)CC3)cc12 | 83%
31 | COc1ccc(CNC(=O)C2CCN(S(=O)(=O)N3CCC(C)CC3)CC2)c(OC)c1 | 89%
32 | Cc1cc(C)cc(NC(=O)Cn2cc(S(=O)(=O)NC(C)(C)C)c(S(=O)(=O)NC(C)(C)C)c2)c1 | 95%
33 | Cc1nn2c(-c3ccco3)ccnc2c1-c1ccc(Cl)cc1 | 94%
34 | Cc1c(Cl)cccc1-n1c(SCC(=O)NCc2ccccc2)nc2n[nH]c(C)c2c1=N | 126%
35 | CNC(=O)c1ccc(NC(=O)COc2ccc(-c3nn(C)c(=O)c4ccccc34)cc2)cc1 | 62% (active)
36 | CC1CCCCC1NC(=O)CSc1nccc(=O)[nH]1 (stereo unspecified) | 69%
37 | CN(C)c1ccc(CNC(=O)C2CCN(c3nc4ccccc4[nH]3)CC2)cc1 | 63%
38 | CCOC(=O)COc1ccccc1C1C(C(=O)OC)=C(C)NC2=C1C(=O)c1ccccc12 (stereo unspecified) | 39% (active)
39 | CCOc1ccccc1NC(=O)c1ccc2c(c1)CCN2S(C)(=O)=O | 75%
40 | CC1(C)N([O-])C2=C(CCCC2)[N+]1=O | 83%
41 | CCN1CCN(c2cc(C)c3cc(NC(=O)c4cc(OC)c(OC)c(OC)c4)ccc3n2)CC1 | 78%
42 | CCOC(=O)C1CCCN(c2c(C(=O)c3ccc(C)cc3)cnc3ccc(OCC)cc23)C1 (stereo unspecified) | 10% (active)
43 | CC1CCc2c(sc(NC(=S)NC(=O)c3ccn(C)n3)c2C(N)=O)C1 (stereo unspecified) | 99%
44 | CC(=O)Nc1nonc1-c1nnc(SCc2ccc(Cl)cc2)n1C | 42% (active)
45 | O=C(NCc1ccc(F)cc1)c1ccc2c(c1)N(Cc1c(F)cccc1Cl)C(=O)CS2 | 40% (active)
46 | Cc1nc2cc(-c3cccc(F)c3)nn2c(C)c1CCC(=O)N1CCN(c2ccc(F)cc2)CC1 | 56%
47 | CCCC(=O)n1nc(-c2cccnc2)nc1NCc1ccccc1 | 81%
48 | CC(C)(C)c1ccc(C(=O)NCC(=O)OCc2cc(=O)n3nc(C4CC4)sc3n2)cc1 | 85%

Row | SMILES | survival
49 | Cc1ccc(Cl)cc1N1CCN(C(=O)C2CCN(S(=O)(=O)Cc3ccccc3)CC2)CC1 | 72%
50 | CCOC(=O)c1ccc(NC(=O)CC2Nc3ccccc3NC2=O)cc1 (stereo unspecified) | 62%
51 | COc1ccccc1CNC(=O)CCCc1nnc2n(CC(C)C)c(=O)c3sccc3n12 | 95%
52 | CC(C)C(=O)Nc1cccc(-c2nc3ccccc3o2)c1 | 112%
53 | Cc1ccc2nc(COc3ccccc3NC(=O)c3ccc(F)cc3)cc(=O)n2c1 | 20% (active)
54 | COC(=O)CNc1ccc(C)c(C)c1 | 67%
55 | Cc1nn(C)c(C)c1CCNC(=O)Nc1cccc(Cl)c1C | 67%
56 | O=C(Nc1cccc(C(=O)OCc2cc(=O)n3nc(C4CC4)sc3n2)c1)c1ccccc1 | 6% (active)
57 | O=C(c1cccs1)c1cn(CCOc2ccc(Cl)cc2)c2ccccc12 | 156%
58 | CCc1ccc(OCC(=O)N(Cc2ccc(C)o2)C2CCS(=O)(=O)C2)cc1 (stereo unspecified) | 110%
59 | Cn1nnc2c(N3CCN(c4ccccc4F)CC3)ncnc21 | 83%
60 | Cc1ccc(CC(=O)NCc2nc(-c3cccc(C)c3)no2)cc1 | 69%
61 | O=C(CSc1nc2ccccc2nc1Cc1ccc(F)cc1)Nc1ccc2c(c1)OCO2 | 52% (active)
62 | O=C(Nc1ccc(S(=O)(=O)Nc2ncccn2)cc1)c1ccccc1Cl | 81%
63 | COc1ccc(-c2cn3nc(N4CCCC(C(=O)Nc5cc(C)cc(C)c5)C4)sc3n2)cc1 (stereo unspecified) | 75%
64 | Brc1ccc(-c2cc(-c3ccccc3)no2)cc1 | 74%
65 | Cn1c(C=Nc2ccc(Cl)cc2)nc2ccccc21 | 83%
66 | CCOc1ccc(OCC(=O)Nc2c(C(=O)Nc3ccc(C)cc3)oc3ccccc23)cc1 | 73%
67 | O=S(=O)(c1cccc(Cl)c1)n1c(/C=C/c2ccccc2Cl)nc2ccccc21 | 68%
68 | CCN1CCN(CCCNC(=O)c2cc3c(s2)-c2c(C)cccc2OC3)CC1 | 102%
69 | CCn1c(=O)cc(OCC(=O)N(C)c2ccc(OC)cc2)c2ccccc21 | 72%
70 | CC1CCCCN1CCCNC(=O)c1sc2ncccc2c1-n1cccc1 (stereo unspecified) | 25% (active)
71 | Cc1cccc(N2CCN(S(=O)(=O)c3cn(C)c(C)n3)CC2)c1C | 0% (active)
72 | COc1ccccc1CNc1nc(-c2ccco2)nn1S(C)(=O)=O | 70%

Row | SMILES | survival
73 | COc1ccc(C)cc1NC(=O)NCc1ccc2c(c1)CCN2C(=O)c1ccccc1 | 105%
74 | CCn1c(CNC(=O)C23CC4CC(CC(C4)C2)C3)nnc1SCC(=O)Nc1ccc(F)cc1 | 71%
75 | Cc1ccc2c(c1)C(c1ccc(F)cc1)N(C(=O)C(C)C)CC(=O)N2 (stereo unspecified) | 82%
76 | Cc1ccc(C)c(NC(=O)CSc2nc3c([nH]c4ccccc43)c(=O)n2-c2ccc(F)cc2)c1 | 32% (active)
77 | COc1ccccc1N1CCN(c2cc(N3CCCC3)nc(C)n2)CC1 | 98%
78 | CCOC(=O)N1CCC(NC(=O)c2cnn(-c3ccc(F)cc3F)c2C2CCN(C(=O)OC(C)(C)C)CC2)CC1 | 71%
79 | Cc1cc2nn(-c3ccc(F)cc3)nc2cc1NC(=O)c1cccc2c(Cl)cccc12 | 59%
80 | COc1ccc(Cl)cc1NC(=O)C1CCN(S(=O)(=O)c2ccc3c(c2)CC(C)N3C(C)=O)CC1 (stereo unspecified) | 92%
81 | CCN(CC)C(=O)c1sc2c(c1C)c(=O)n(-c1ccccc1)c(=O)n2Cc1cc(=O)n2ccccc2n1 | 47% (active)
82 | O=C(NCc1ccccc1)c1ccc2c(c1)CCN2S(=O)(=O)c1ccc(Cl)cc1 | 73%
83 | O=C(Nc1cccc(-c2nc3ccccc3o2)c1)c1cccc2c(Cl)cccc12 | 46%
84 | CCOc1ccccc1NC(=O)C1CCN(S(=O)(=O)c2cccc3nonc23)CC1 | 74%
85 | CCCCCOc1ccc(C(=O)CCN2CCOCC2)cc1 | 90%
86 | CCc1ccc(NC(=O)Cn2c(=O)n(-c3ccc(Cl)c(Cl)c3)c(=O)c3c(C)c(C)sc32)cc1 | 97%
87 | CCOc1ccc(NC(=O)CSc2nnc3scc(-c4ccccc4)n23)cc1 | 17% (active)
88 | O=C(Nc1nnc(S(=O)(=O)N2CCOCC2)s1)c1ccc(F)cc1 | 78%
89 | Cc1ccc2nc(NC(=O)CSc3[nH]c(=O)ncc3C)sc2c1 | 102%
90 | Cc1ccc2nc(NCc3ccccc3Cl)c3nnnn3c2c1 | 91%
91 | CCOc1ccc(-n2c(SCC(=O)N3CCOCC3)nc3c([nH]c4ccccc43)c2=O)cc1 | 0% (active)
92 | Cc1ccc(CNC(=O)c2ccc3c(c2)N(Cc2ccccc2Cl)C(=O)CS3)cc1 | 50%
93 | COc1cccc(CNC(=O)Cn2c(=O)oc3cc(S(=O)(=O)N4CCCC4)ccc32)c1 | 122%
94 | CCOC(=O)c1ccc(NC(=O)CC2Nc3cccc4cccc(c34)NC2=O)cc1 (stereo unspecified) | 28% (active)
95 | NC1CCC(c2ccccc2)CC1 (stereo unspecified) | 78%
96 | CCCc1cnc2c(c1SCC(=O)N1CCC(C)CC1)c(=O)n(C)c(=O)n2C | 96%
